Experimental data: PubChem BioAssay AID1053125 (Broad Institute, 2014)
Measured potencies and affinities stand elsewhere. Calls of active or inactive are those of the source.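 How the source made its calls: active means viability loss whose fitted half-maximal concentration is at most twice the top valid tested dose; inconclusive means flat curve with 30 to 70% loss, or poor fit; inactive means the rest.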

Assay: HepG2 cell cytotoxicity, dose response, cytotoxicity control, ATP luminescence, cherry-pick, set 6 (AID 1053125);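 further: negative values mean loss of viability signal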
Settings: HepG2 viability, ATP luminescence (CellTiter-Glo), 72 h; series mostly up to 26 µM; activity change, negative = cytotoxicity: at the top concentration

Row | SMILES | activity change, negative = cytotoxicity
1 | O=C1c2ccccc2S(=O)(=O)c2cc(N3CCC(C(=O)N4CCCCC4)CC3)ccc21 | -6.38% (inactive)
2 | Cc1c(C(=O)NCc2ccc(Cl)c(Cl)c2)sc(=O)n1Cc1cccc(F)c1 | -9.25% (inactive)
3 | O=C(c1ccc(F)cc1)C1CCN(C(=O)Nc2ccccc2Cl)CC1 | -1.49% (inactive)
4 | Cc1cccn2c(=O)c3cc(C(=O)NCCN4CCOCC4)c(=N)n(CCc4ccccc4)c3nc12 | 1.54% (inactive)
5 | CCc1cccc(OC2OC(CO)C(O)C(O)C2NC(C)=O)c1 (stereo not given) | -12.1% (inactive)
6 | CC(C)(C)[C@H]1CCC(=O)N([C@H](CSc2ccccc2)Cc2ccccc2)CC1 | -0.826% (inactive)
7 | COc1cc(C(c2c(C(=O)O)[nH]c3ccccc23)c2c(C(=O)O)[nH]c3ccccc23)ccc1OCc1ccccc1 | -14.1% (inactive)
8 | COc1ccccc1C(=O)c1cc2ccc(O)cc2oc1=O | -11% (inactive)
9 | COc1ccccc1N1CCN(C2CCC(C)CC2)CC1 (stereo not given) | -3.96% (inactive)
10 | N=c1c(C(=O)NCC2CCCO2)cc2c(=O)n3ccccc3nc2n1Cc1ccc(Cl)cc1 (stereo not given) | -14.8% (inactive)
11 | CCOC(=O)c1cc2c(=O)n3ccccc3nc2n(CCCOC)c1=NC(=O)c1ccncc1 | -12.2% (inactive)
12 | COc1cccc2c(=O)c3c(cnn3C)n(C)c12 | -1.18% (inactive)
13 | CNNC(=S)NC1CC2CC1C1C=CCC21 (stereo not given) | -6.4% (inactive)
14 | O=[N+]([O-])c1cccc(Nc2c3ccccc3nc3ccccc23)c1 | -17.4% (inactive)
15 | Cc1c(C=O)c2ccccn2c1C(=O)c1cccs1 | 1.65% (inactive)
16 | CC(C)N1CCc2c(sc(NC(=O)Cc3ccccc3)c2C#N)C1 | 8.38% (inactive)
17 | CC(C)c1ccc(/C=C2\Oc3c(ccc(O)c3CN3CCN(C)CC3)C2=O)cc1 | 3.11% (inactive)
18 | N#C/C(=C\c1ccco1)C(=O)Nc1cccc2ncccc12 | -5.39% (inactive)

Row | SMILES | activity change, negative = cytotoxicity
19 | O=C(NCc1nnnn1-c1ccc(Cl)cc1)C1CC(=O)N(c2ccc(F)cc2)C1 (stereo not given) | -2.53% (inactive)
20 | COc1ccc(C2CC(c3ccccc3)=NN2c2ccc(C(N)=O)cc2)cc1 (stereo not given) | 2.22% (inactive)
21 | CCCCN(CCCC)CC(O)Cn1c2ccccc2c(=O)c2ccccc21 (stereo not given) | -21.4% (inactive)
22 | COCCn1c(=N)c(S(=O)(=O)c2ccc(F)cc2)cc2c(=O)n3ccccc3nc21 | -0.298% (inactive)
23 | S=c1[nH]c2ccc(Cc3ccc4[nH]c(=S)[nH]c4c3)cc2[nH]1 | -19.2% (inactive)
24 | CC(=O)c1sc(N/N=C\c2ccc(N(C)C)cc2)nc1C | -8.39% (inactive)
25 | CCN1C=C(C(=O)OC)C(c2cccc(OC)c2OC)C(C(=O)OC)=C1 | 3.47% (inactive)
26 | COc1ccccc1OCc1ccc(C(=O)N(C)c2ccccc2)o1 | 3.98% (inactive)
27 | CCOc1ccc(NC(=O)CN(C)C(=O)CCCNC(=O)c2ccc(Cl)cc2)cc1OCC | -7.49% (inactive)
28 | O=C(C1=NN(c2ccccc2)C2C(=O)N(c3ccccc3)C(=O)C12)c1ccccc1 (stereo not given) | 16.3% (inactive)
29 | COC(=O)C1=CN(Cc2ccc(OC)c(OC)c2)C=C(C(=O)OC)C1c1cccc(F)c1 | -1.56% (inactive)
30 | O=c1oc2c(CN3CCN(CCO)CC3)c(O)ccc2cc1-c1ccccn1 | -7.38% (inactive)
31 | COC(=O)C1=CN(C)C=C(C(=O)OC)C1c1ccccc1Cl | -5.6% (inactive)
32 | CCc1nc2ccc(C(=O)NCCc3c[nH]c4ccccc34)cn2c1N(C=O)CCC(C)C | -13.9% (inactive)
33 | CCN(c1ccccc1)S(=O)(=O)c1ccc(OC)c(NC(=O)CN(C)C)c1 | -14.4% (inactive)
34 | C=CCc1c(O)c(CC)cc2c(C)cc(=O)oc12 | -9.42% (inactive)
35 | COc1ccc(C2c3ccc(O)cc3Oc3ncn4nc(-c5ccccn5)nc4c32)cc1 (stereo not given) | -1.07% (inactive)
